Results reported in ChEMBL document CHEMBL3988442, “University of Dundee, Small-Polar-MMV Screening Library” (2021).
For part of these data: Measured potencies and affinities stand elsewhere.

How the values were obtained:
[1] = molecular target: T1, Methionyl-tRNA synthetase, putative (Leishmania donovani (strain BPK282A1)) (UniProt E9BF75); test: Leishmania donovani Methionine tRNA synthetase (LdMetRS):v7. Dose response assay; type: functional; design: conc 80 nM, time 150 minutes
T1 sequence (whole entry): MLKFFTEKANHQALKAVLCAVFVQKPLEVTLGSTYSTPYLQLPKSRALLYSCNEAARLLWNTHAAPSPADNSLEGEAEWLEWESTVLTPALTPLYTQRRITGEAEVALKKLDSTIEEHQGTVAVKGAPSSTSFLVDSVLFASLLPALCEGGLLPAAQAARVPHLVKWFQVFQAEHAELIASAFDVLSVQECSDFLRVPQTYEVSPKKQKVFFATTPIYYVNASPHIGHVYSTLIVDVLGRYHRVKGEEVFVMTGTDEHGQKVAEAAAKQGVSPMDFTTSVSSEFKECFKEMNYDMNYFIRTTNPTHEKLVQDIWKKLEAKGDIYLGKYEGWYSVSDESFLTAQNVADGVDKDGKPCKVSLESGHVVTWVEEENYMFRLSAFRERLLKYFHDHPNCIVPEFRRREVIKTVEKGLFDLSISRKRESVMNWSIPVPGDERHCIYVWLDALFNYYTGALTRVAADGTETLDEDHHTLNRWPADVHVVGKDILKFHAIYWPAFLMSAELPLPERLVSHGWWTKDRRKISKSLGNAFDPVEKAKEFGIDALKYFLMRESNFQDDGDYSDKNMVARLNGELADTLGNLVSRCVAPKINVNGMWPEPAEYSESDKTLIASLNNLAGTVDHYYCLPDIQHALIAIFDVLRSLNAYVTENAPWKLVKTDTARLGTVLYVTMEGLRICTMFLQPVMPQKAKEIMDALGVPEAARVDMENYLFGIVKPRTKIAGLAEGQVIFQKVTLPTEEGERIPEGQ

[2] = molecular target: Protein translocase subunit SecA (Escherichia coli (strain K12)) (UniProt P10408); test: Assay to Identify E. coli SecA ATPase Inhibitors; type: functional; design: scale not given: direction of the effect not stated beside the values; conditions: 30 µM
Chain of Protein translocase subunit SecA (Escherichia coli (strain K12)) (P10408 whole entry): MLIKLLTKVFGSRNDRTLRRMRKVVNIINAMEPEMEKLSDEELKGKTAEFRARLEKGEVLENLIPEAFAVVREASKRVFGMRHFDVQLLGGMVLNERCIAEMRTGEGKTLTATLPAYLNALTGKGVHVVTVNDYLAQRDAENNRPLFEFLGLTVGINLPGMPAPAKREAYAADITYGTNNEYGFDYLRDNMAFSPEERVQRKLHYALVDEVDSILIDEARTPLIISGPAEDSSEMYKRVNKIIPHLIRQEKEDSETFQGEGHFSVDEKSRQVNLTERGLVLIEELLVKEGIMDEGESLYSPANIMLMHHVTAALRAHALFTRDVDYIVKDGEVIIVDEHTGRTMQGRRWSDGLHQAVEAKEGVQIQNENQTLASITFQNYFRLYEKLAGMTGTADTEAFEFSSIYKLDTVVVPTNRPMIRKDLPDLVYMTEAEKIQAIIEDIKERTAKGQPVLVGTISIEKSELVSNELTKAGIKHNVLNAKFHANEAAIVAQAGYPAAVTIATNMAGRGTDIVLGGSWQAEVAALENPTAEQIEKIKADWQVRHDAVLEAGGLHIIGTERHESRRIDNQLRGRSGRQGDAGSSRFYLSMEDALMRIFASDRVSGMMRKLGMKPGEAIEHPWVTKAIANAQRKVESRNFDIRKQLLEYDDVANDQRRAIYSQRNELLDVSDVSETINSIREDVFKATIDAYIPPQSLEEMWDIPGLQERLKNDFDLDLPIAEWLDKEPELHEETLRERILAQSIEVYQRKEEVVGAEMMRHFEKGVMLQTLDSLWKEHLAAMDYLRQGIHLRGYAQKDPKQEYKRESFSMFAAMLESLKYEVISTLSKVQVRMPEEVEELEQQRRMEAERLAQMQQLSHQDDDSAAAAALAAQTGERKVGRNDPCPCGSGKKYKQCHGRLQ

[3] = molecular target: T2, Ubiquitin-activating enzyme e1, putative (Leishmania donovani (strain BPK282A1)) (UniProt E9BSI1); test: Leishmania donovani Ubiquitin Activating Enzyme (LdE1); type: functional; design: scale not given: direction of the effect not stated beside the values; conditions: 30 µM
T2 sequence (whole entry): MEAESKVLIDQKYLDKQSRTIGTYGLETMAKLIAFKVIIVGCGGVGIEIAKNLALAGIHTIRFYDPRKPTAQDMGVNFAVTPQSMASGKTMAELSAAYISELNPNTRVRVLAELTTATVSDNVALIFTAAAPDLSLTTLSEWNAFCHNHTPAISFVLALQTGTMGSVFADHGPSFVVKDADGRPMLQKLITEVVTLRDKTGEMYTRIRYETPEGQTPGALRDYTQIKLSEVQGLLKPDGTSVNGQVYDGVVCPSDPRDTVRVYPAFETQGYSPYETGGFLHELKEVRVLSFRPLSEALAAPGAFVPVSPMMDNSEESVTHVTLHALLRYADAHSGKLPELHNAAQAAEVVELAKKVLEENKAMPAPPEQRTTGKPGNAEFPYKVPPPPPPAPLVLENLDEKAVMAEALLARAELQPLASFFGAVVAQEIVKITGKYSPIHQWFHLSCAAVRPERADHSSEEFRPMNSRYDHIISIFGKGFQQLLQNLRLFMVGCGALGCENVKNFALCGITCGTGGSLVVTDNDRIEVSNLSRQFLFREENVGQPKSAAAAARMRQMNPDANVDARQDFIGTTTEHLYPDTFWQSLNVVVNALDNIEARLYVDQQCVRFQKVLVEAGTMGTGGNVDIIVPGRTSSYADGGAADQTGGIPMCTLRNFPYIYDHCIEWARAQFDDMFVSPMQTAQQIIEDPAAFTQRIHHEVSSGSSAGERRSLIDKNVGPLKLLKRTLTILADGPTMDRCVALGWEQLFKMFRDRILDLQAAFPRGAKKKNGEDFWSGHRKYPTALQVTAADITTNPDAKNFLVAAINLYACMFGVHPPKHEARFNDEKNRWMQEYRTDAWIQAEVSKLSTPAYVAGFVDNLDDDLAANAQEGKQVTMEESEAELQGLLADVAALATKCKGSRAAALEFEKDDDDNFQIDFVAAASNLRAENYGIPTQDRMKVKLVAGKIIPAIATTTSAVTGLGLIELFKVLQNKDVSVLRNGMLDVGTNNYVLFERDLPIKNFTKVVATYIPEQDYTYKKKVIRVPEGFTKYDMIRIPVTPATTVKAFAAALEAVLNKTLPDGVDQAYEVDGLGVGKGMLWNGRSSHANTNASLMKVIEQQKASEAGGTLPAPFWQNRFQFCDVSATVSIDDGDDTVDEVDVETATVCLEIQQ

[4] = molecular target: Sialic acid-binding Ig-like lectin 9 (Homo sapiens) (UniProt Q9Y336); test: Hs-Siglec9 ALPHAscreen SOP 20170721; design: scale not given: direction of the effect not stated beside the values; conditions: 10 µM
Chain of Sialic acid-binding Ig-like lectin 9 (Homo sapiens) (Q9Y336 whole entry): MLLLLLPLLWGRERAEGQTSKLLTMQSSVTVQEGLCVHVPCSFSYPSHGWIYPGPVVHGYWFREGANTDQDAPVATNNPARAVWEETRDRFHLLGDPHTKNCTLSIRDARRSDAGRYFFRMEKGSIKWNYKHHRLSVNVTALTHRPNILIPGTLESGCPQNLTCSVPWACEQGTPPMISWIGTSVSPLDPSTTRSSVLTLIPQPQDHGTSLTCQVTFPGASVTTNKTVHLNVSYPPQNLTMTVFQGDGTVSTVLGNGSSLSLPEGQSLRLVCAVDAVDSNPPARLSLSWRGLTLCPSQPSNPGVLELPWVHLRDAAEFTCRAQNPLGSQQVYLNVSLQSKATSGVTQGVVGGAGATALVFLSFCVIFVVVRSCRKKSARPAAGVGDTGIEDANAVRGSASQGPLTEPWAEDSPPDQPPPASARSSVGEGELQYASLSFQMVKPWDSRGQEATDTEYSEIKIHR

Trypanosoma cruzi = test: Trypanosoma cruzi phosphomannomutase and mannose-1-phosphate guanylyltransferase assay; type: functional; design: scale not given: direction of the effect not stated beside the values; conditions: 10 µM
[5] = molecular target: T3, Arginase-2, mitochondrial (Homo sapiens) (UniProt P78540); test: in vitro enzyme assay to detect the production of urea directly proportional to the activity of Arginase II; type: functional; design: scale not given: in the data most compounds retested in dose-response had high values; conditions: 33.3 µM
T3 sequence (whole entry): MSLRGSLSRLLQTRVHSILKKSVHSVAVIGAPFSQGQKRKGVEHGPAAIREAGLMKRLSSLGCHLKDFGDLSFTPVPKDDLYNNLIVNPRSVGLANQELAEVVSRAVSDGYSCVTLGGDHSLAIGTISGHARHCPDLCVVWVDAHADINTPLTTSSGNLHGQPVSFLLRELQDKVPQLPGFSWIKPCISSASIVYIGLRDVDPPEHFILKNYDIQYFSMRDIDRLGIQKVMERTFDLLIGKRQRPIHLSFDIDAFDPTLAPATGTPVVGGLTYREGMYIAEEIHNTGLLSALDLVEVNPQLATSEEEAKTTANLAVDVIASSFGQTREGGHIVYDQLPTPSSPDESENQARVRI

[6] = molecular target: T4, Proteasome subunit beta (Trypanosoma cruzi) (UniProt O96673); test: Trypanosoma cruzi proteasome chymotrypsin-like activity (TcProtChymo) assay.; type: functional; design: scale not given: in the data most compounds retested in dose-response had high values; conditions: 9.37 µM
T4 sequence (whole entry): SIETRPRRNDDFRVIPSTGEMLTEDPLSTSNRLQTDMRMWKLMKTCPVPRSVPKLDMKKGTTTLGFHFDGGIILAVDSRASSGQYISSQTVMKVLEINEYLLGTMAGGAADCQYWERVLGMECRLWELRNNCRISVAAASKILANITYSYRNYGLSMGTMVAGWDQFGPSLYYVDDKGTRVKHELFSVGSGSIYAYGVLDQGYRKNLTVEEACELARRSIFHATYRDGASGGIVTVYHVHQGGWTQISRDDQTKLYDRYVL

Homo sapiens = organism: Homo sapiens; test: To identify inhibition of the IFN signalling (Jak-Stat) pathway via expression of an eGFP reporter gene under the control of an IFN-stimulated response element (ISRE) containing MxA promoter.; type: functional; design: scale not given: direction of the effect not stated beside the values; conditions: 30 µM
[7] = molecular target: T5, Tyrosyl-tRNA synthetase, putative (Trypanosoma cruzi (strain CL Brener)) (UniProt Q4DSP6); test: Trypanosoma cruzi tyrosyl tRNA synthetase (TcYRS) _High Tyrosine SOP; type: functional; design: scale not given: in the data most compounds retested in dose-response had high values; conditions: 30 µM
T5 sequence (whole entry): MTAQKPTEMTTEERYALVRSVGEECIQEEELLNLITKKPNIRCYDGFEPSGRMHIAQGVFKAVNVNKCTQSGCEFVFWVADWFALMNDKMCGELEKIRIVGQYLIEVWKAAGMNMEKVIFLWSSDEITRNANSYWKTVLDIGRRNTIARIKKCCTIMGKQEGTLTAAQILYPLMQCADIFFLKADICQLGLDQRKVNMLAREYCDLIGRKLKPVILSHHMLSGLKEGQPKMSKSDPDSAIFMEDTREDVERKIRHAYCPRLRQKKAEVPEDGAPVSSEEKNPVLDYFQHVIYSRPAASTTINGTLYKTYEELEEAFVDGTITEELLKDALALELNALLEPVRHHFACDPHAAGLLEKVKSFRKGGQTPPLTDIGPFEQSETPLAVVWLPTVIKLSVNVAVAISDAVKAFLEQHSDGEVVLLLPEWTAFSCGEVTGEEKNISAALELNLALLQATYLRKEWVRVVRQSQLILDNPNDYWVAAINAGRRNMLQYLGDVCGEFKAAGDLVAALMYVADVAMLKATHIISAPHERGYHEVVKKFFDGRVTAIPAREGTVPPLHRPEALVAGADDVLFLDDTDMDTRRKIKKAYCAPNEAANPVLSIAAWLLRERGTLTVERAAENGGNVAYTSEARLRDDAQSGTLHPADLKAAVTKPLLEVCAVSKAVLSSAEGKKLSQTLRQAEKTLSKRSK

[8] = molecular target: T5, Tyrosyl-tRNA synthetase, putative (Trypanosoma cruzi (strain CL Brener)); test: Trypanosoma cruzi tyrosyl tRNA synthetase (TcYRS) SOP; type: functional; design: scale not given: direction of the effect not stated beside the values; conditions: 30 µM
[9] = molecular target: Chromo domain-containing protein 1 (Saccharomyces cerevisiae (strain ATCC 204508 / S288c) (Baker's yeast)) (UniProt P32657); test: ScCHD-1 Enzyme Inhibition Assay; type: functional; design: scale not given: in the data most compounds retested in dose-response had high values; conditions: 30 µM
Chain of Chromo domain-containing protein 1 (Saccharomyces cerevisiae (strain ATCC 204508 / S288c) (Baker's yeast)) (P32657 whole entry, the tested form may be a part): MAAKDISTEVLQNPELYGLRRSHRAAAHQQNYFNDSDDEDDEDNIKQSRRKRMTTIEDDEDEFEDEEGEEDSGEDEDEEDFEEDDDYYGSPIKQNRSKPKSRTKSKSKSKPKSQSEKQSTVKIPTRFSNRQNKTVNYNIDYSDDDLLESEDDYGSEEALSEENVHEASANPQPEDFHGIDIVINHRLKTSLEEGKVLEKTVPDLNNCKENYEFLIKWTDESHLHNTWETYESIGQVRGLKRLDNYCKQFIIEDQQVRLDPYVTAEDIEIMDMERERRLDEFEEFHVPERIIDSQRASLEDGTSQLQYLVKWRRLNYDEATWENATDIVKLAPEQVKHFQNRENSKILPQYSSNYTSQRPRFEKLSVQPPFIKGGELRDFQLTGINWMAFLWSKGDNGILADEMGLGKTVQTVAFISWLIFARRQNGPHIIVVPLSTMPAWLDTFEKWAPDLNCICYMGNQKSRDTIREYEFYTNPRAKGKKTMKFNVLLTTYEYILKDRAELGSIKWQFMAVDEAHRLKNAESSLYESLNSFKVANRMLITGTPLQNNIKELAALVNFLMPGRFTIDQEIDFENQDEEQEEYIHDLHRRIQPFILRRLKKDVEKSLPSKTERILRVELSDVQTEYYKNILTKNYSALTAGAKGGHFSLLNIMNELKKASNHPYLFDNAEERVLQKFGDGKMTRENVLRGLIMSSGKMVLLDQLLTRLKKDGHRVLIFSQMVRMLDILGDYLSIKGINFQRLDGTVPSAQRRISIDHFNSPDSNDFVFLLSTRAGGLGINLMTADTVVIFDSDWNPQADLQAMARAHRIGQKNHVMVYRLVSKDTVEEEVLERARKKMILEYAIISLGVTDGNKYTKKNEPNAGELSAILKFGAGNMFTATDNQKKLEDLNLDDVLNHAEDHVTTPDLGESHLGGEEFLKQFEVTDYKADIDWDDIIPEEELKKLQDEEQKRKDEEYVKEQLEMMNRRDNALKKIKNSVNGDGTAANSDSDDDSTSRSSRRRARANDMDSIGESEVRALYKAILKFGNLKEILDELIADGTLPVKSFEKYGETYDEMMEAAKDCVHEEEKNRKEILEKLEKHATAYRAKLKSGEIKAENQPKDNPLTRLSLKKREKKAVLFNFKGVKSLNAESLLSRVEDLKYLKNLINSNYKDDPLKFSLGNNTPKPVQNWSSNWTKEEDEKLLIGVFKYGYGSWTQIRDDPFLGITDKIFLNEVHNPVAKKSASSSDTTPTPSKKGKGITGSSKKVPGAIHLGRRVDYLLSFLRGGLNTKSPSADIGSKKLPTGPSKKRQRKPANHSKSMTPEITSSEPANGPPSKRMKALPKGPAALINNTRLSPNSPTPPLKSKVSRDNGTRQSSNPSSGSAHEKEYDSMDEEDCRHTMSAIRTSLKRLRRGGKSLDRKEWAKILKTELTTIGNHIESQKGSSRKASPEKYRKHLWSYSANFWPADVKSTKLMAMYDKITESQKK

O=C(NC1CC1)c1ccc2ccc(N3CCN(CC4CC4)CC3)n2c1
PXC50 ([1]; BOTTOM 0.467703885, HILLSLOPE 1.411799655, MAX_EFFECT 58.90736342, TOP 70.88537837): 4.49
PXC50 ([1]; BOTTOM 3.025092892, HILLSLOPE 1.100251625, MAX_EFFECT 63.9084507, TOP 101.8817942): 4.18
PXC50 ([1]; BOTTOM 3.903834548, HILLSLOPE 2.10176548, MAX_EFFECT 63.76811594, TOP 66.05792102): 4.72
PXC50 ([1]; BOTTOM -3.956247574, HILLSLOPE 1.036561065, MAX_EFFECT 73.83512545, TOP 100.0): 4.45
PXC50 ([1]; BOTTOM -4.174046537, HILLSLOPE 0.97706716, MAX_EFFECT 63.03630363, TOP 100.0): 4.22
Percent Effect [2]: 0.138%
Percent Effect [3]: 9.09%
Percent Effect [4]: 0.503%
Percent Effect (Trypanosoma cruzi): 7.69%
Percent Effect [5]: -1.37%
Percent Effect [6]: 9.19%
Percent Effect (Homo sapiens): -15.1%
Percent Effect [7]: 45.4%
Percent Effect [8]: 22.5%
Percent Effect [9]: -3.97%
